Measurements from PubChem BioAssay (NCI).
The panel holds about 83,000 compounds, 20% with a hit somewhere; the sample as a whole holds those more often.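 How to read the values: 0–100, growth inhibition (40 = 60% inhibited); 0, no net growth; -100 to 0, cell death (-40 = 40% of starting cells died; -100 = all dead).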 A number with no mark means an inactive call. The source made the active and inactive calls. Rule for the calls: active = growth percent below 10; inactive = the rest.

How the values were obtained:
Assay in all cases: NCI-60 one-dose screen, 48 h (100 = growth as untreated, 0 = no growth, -100 = all killed)
Conditions in all cases: 10 µM unless noted
SNB-75 CNS = test system: SNB-75 CNS
SNB-19 CNS = test system: SNB-19 CNS
U251 CNS = test system: U251 CNS
SK-MEL-5 melanoma = test system: SK-MEL-5 melanoma
UACC-62 melanoma = test system: UACC-62 melanoma
LOX IMVI melanoma = test system: LOX IMVI melanoma
SK-MEL-28 melanoma = test system: SK-MEL-28 melanoma
SK-MEL-2 melanoma = test system: SK-MEL-2 melanoma
PC-3 prostate = test system: PC-3 prostate

`O=C1CC(=O)N(c2ccccc2)O1` showed a growth (SNB-75 CNS) of 85%, a growth (SNB-19 CNS) of 110% and a growth (U251 CNS) of 104%. The growth (SK-MEL-5 melanoma) was 97.6%, the growth (UACC-62 melanoma) was 93.9% and the growth (LOX IMVI melanoma) was 89.5%. It also gave a growth (SK-MEL-28 melanoma) of 107%.

`COC(=O)CC1=C(C)/C(=C/c2[nH]c(-c3ccc[nH]3)cc2OC)N=C1C` was tested, and the growth (SNB-75 CNS) was -38.6% (active), the growth (SNB-19 CNS) was 32.3% and the growth (U251 CNS) was 5.15% (active). For the same molecule, the growth (SK-MEL-5 melanoma) was -92.8% (active), the growth (UACC-62 melanoma) was -46.5% (active) and the growth (LOX IMVI melanoma) was -57.6% (active). For the same molecule, the growth (SK-MEL-28 melanoma) was -3.01% (active).

`Cc1cc(C)c2c(c1)N1OC(C2)C[C@H]1/C=C/c1ccccc1` (some centres undefined) showed a growth (SNB-75 CNS) of 109%, a growth (SNB-19 CNS) of 103% and a growth (U251 CNS) of 107%. For the same molecule, the growth (SK-MEL-5 melanoma) was 93.7%, the growth (UACC-62 melanoma) was 88% and the growth (LOX IMVI melanoma) was 94.4%. The growth (SK-MEL-28 melanoma) was 104%.

In the case of `c1csc([C@@H]2C[C@@H]3Cc4ccc5ccccc5c4N2O3)c1`, the growth (SNB-75 CNS) is reported as 87.1%, the growth (SNB-19 CNS) is reported as 97.5% and the growth (U251 CNS) is reported as 96.8%. The growth (SK-MEL-5 melanoma) was 101%, the growth (UACC-62 melanoma) was 79.7% and the growth (LOX IMVI melanoma) was 98.9%. For the same molecule, the growth (SK-MEL-28 melanoma) was 103%.

Molecule `O=C1NCN(c2ccccc2)C12CCN(CCCC(c1ccc(F)cc1)c1ccc(F)cc1)CC2` has a growth (SNB-75 CNS) of 72%, a growth (SNB-19 CNS) of 78.2% and a growth (U251 CNS) of 55.2%. The growth (SK-MEL-5 melanoma) was 41.4%, the growth (UACC-62 melanoma) was 78.2% and the growth (LOX IMVI melanoma) was 61.9%. The growth (SK-MEL-28 melanoma) was 56.8% and the growth (SK-MEL-2 melanoma) was 81%.

For `O[C@@H]1Cc2ccc3ccccc3c2N[C@H](c2ccoc2)C1`, the growth (SNB-75 CNS) was 95.5%, the growth (SNB-19 CNS) was 102% and the growth (U251 CNS) was 100%. It also gave a growth (SK-MEL-5 melanoma) of 92.8%, a growth (UACC-62 melanoma) of 101% and a growth (LOX IMVI melanoma) of 92.7%. For the same molecule, the growth (SK-MEL-28 melanoma) was 125%.

In the case of `Clc1ccccc1[C@@H]1C[C@@H]2Cc3cc(Br)c4ccccc4c3N1O2`, the growth (SNB-75 CNS) is reported as 4.57% (active), the growth (SNB-19 CNS) is reported as 38.2% and the growth (U251 CNS) is reported as 34.4%. The growth (SK-MEL-5 melanoma) was 30.2%, the growth (UACC-62 melanoma) was 24.4% and the growth (LOX IMVI melanoma) was 37%. The growth (SK-MEL-28 melanoma) was 47.5%.

`Cc1cc(=O)n2n1-c1ccc(Cl)cc1NC(=O)C2` showed a growth (SNB-75 CNS) of 86.6%, a growth (SNB-19 CNS) of 97.5% and a growth (U251 CNS) of 95.2%. It also gave a growth (PC-3 prostate) of 89.8%, a growth (SK-MEL-5 melanoma) of 97.5% and a growth (UACC-62 melanoma) of 107%. For the same molecule, the growth (SK-MEL-28 melanoma) was 101% and the growth (SK-MEL-2 melanoma) was 118%.

`N=C(N)/N=C(\CCc1nc2ccccc2[nH]1)c1nc2ccccc2[nH]1` gave a growth (SNB-75 CNS) of 82.5%, a growth (SNB-19 CNS) of 93.6% and a growth (U251 CNS) of 103%. For the same molecule, the growth (SK-MEL-5 melanoma) was 98%, the growth (UACC-62 melanoma) was 82.2% and the growth (LOX IMVI melanoma) was 85.4%. For the same molecule, the growth (SK-MEL-28 melanoma) was 100%.

Molecule `O=C(CCc1nnc(SCc2ccccc2)s1)c1nc2ccccc2[nH]1` has a growth (SNB-75 CNS) of 90.5%, a growth (SNB-19 CNS) of 93.2% and a growth (U251 CNS) of 89.6%. The growth (SK-MEL-5 melanoma) was 99.4%, the growth (UACC-62 melanoma) was 84.8% and the growth (LOX IMVI melanoma) was 80.8%. For the same molecule, the growth (SK-MEL-28 melanoma) was 108%.

`NCCCc1nnc(CCC(=O)c2nc3ccccc3[nH]2)o1` gave a growth (SNB-75 CNS) of 90.8%, a growth (SNB-19 CNS) of 102% and a growth (U251 CNS) of 102%. The growth (SK-MEL-5 melanoma) was 108%, the growth (UACC-62 melanoma) was 90.2% and the growth (LOX IMVI melanoma) was 90.9%. For the same molecule, the growth (SK-MEL-28 melanoma) was 105%.

`Cc1ccc2c(c1)O/C(=C\c1ccc([N+](=O)[O-])o1)C2=O` was tested, and the growth (SNB-19 CNS) was 93.4%, the growth (U251 CNS) was 68.3% and the growth (PC-3 prostate) was -61.2% (active). For the same molecule, the growth (SK-MEL-5 melanoma) was 76.9%, the growth (UACC-62 melanoma) was 51.5% and the growth (LOX IMVI melanoma) was 4.66% (active). It also gave a growth (SK-MEL-28 melanoma) of 83.3% and a growth (SK-MEL-2 melanoma) of 79.2%.

`C=C(C)[C@@H]1C[C@H](O)Cc2cc(Cl)cc(Cl)c2N1` was tested, and the growth (SNB-75 CNS) was 87.4%, the growth (SNB-19 CNS) was 103% and the growth (U251 CNS) was 94.7%. It also gave a growth (SK-MEL-5 melanoma) of 102%, a growth (UACC-62 melanoma) of 95% and a growth (LOX IMVI melanoma) of 92.3%. For the same molecule, the growth (SK-MEL-28 melanoma) was 114%.
